# Measurements taken from PubChem BioAssay.
# Results filed as inconclusive are left out. Calls of active or inactive are those of the source.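 The calls were made as follows, unless noted: active = normalized viability below 100% at a tested concentration; inactive = the rest.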
# Columns and labels:
# [1] = growth inhibition of DIPG glioma cells, dose response, cell-based, SU-DIPG-XVII, MIPE5.0, CellTiter-Glo, qHTS (AID 1347060; cut-off not given, nearly all actives have AC50 up to about 26 µM); conditions: SU-DIPG-XVII viability, CellTiter-Glo ATP luminescence
# [2] = growth inhibition of DIPG glioma cells, dose response, cell-based, JHH-DIPG-1, MIPE4.0, CellTiter-Glo, qHTS (AID 1347062; cut-off not given, nearly all actives have AC50 up to about 27 µM); conditions: JHH-DIPG-1 viability, CellTiter-Glo ATP luminescence
# [3] = growth inhibition of DIPG glioma cells, dose response, cell-based, SU-DIPG-IV, MIPE4.0, CellTiter-Glo, qHTS (AID 1347063; cut-off not given, nearly all actives have AC50 up to about 30 µM;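 also: compound exposure lasted 48 hours before the viability readout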); conditions: SU-DIPG-IV viability, CellTiter-Glo ATP luminescence
# [4] = SU-DIPG-VI glioma cell viability, MIPE4.0 library, CellTiter-Glo luminescence, qHTS (AID 1347066; cut-off not given, nearly all actives have AC50 up to about 30 µM;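 also: cells exposed to compound for 48 hours before readout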); conditions: CellTiter-Glo ATP luminescence
# [5] = JHH-DIPG-1 glioma cell viability, MIPE5.0 library, CellTiter-Glo luminescence, qHTS (AID 1347067; cut-off not given, nearly all actives have AC50 up to about 26 µM;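 also: cells exposed to compound for 48 hours before readout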); conditions: JHH-DIPG-1 glioma viability, CellTiter-Glo ATP luminescence
# [6] = sensitizers of A549 cells to miR-34 induction, primary screen, imaging, A549 dox-inducible miR-34, nuclei and caspase counts (AID 1347080;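 active = compounds whose cell count with miR-34 switched on is under 0.7 times the count with it off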); conditions: A549 miR-34 inducible, Hoechst nuclei count, 48 h
# [7] = modifiers of HSF1 nuclear foci, imaging, Selleck Cancer Library (AID 1347162; in the data active = plate-normalised HSF1 focus index below about 0.46); conditions: human cells, at 10 µM; SSMD: measured here: HSF1 foci SSMD mean; cell count: measured here: cell number; plate-normalised HSF1 focus index: stronger effect = lower value
# [8] = survival rescue of mitochondrial mutant cells in low glucose, primary screen, MELAS cybrids, Rieske KO mouse fibroblasts, CellTiter-Glo (AID 1508586;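 active = mean z-score across replicates of 1.96 or higher in either the MELAS or the Rieske mutant cell line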;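 also: z relative to plate mean and SD of compound and empty wells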)
# [9] = ovarian cancer cell viability with rucaparib, profiling panel, oncology-focused library, rucaparib conditional (AID 1508598); conditions: patient-derived ovarian cancer cells, CellTiter-Glo viability, 144 h, stronger effect = lower value
# [10] = LFS_MB_P medulloblastoma growth inhibition, cell-based, chromothripsis tumors, cisplatin or BGB combos (AID 1671449; in the data active = inhibition above about 80%;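 also: cells exposed for 96 hours; 0% = vehicle DMSO and 100% = killing by high DMSO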); conditions: LFS_MB_P medulloblastoma cells
# [11] = HDN33 neuroblastoma growth inhibition, cell-based, chromothripsis tumors, cisplatin or BGB combos (AID 1671450; in the data active = inhibition above about 80%;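 also: cells exposed to compound for four days; 0% = vehicle DMSO and 100% = cell killing by high DMSO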); conditions: HDN33 neuroblastoma cells, stronger effect = higher value
# [12] = ICB984 medulloblastoma cell growth inhibition, synergistic combos for chromothripsis tumors, cisplatin or BGB combos (AID 1671451; call rule not given here;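 also: cells exposed for 96 hours before readout; 0% = vehicle DMSO and 100% = killing by high DMSO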); conditions: ICB984 medulloblastoma cells, drug combinations, stronger effect = higher value
# [13] = HTB85 osteosarcoma cell growth inhibition, synergistic combos for chromothripsis tumors, BGB or cisplatin IC20 combos (AID 1671453; in the data active = inhibition above about 80%;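 also: cells exposed for 96 hours before readout; 0% = vehicle DMSO and 100% = high DMSO killing control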); conditions: HTB85 osteosarcoma cells, drug combinations, stronger effect = higher value
# [14] = MDA-MB-436 breast carcinoma cell growth inhibition, synergistic combos for chromothripsis tumors, BGB or cisplatin combos (AID 1671458; call rule not given here;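 also: cells exposed for 96 hours; 0% = vehicle DMSO and 100% = killing by high DMSO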); conditions: MDA-MB-436 breast carcinoma growth inhibition, drug combinations, stronger effect = higher value
# [15] = growth inhibition of BT084 medulloblastoma cells, cell-based, ICGC_MB145, cisplatin and BGB IC40 combos (AID 1671461; in the data active = inhibition above about 80%;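 also: cells exposed to drugs for 96 hours; 0% = vehicle DMSO and 100% = high DMSO full killing control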); conditions: drug combinations, stronger effect = higher value
# [16] = growth inhibition of RCMB18 medulloblastoma cells, cell-based, cisplatin and BGB IC40 combos (AID 1671462; in the data active = inhibition above about 80%;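 also: cells exposed to compound for four days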); conditions: stronger effect = higher value
# [17] = growth inhibition of CRL1545 osteosarcoma cells, cell-based, cisplatin and BGB IC20 combos (AID 1671464; in the data active = inhibition above about 80%;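 also: cells exposed to compound for 96 hours before readout; 0% = vehicle DMSO and 100% = high DMSO killing control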); conditions: stronger effect = higher value
# [18] = measured here: with BGB IC20 combination, at 0.5 µM
# [19] = measured here: with cisplatin IC20 combination, at 0.5 µM
smiles,measurement,setting,value
O=C(O)[C@H](Cc1c[nH]c2ccccc12)N1C(=O)c2ccccc2C1=O,outcome,[1],inactive
same,outcome,[2],inactive
same,outcome,[3],inactive
same,outcome,[4],inactive
same,outcome,[5],inactive
same,fold change,"[6]; stronger effect = lower value, cell number ratio, induced over uninduced",0.96 (inactive)
same,fold change,[6]; measured here: relative caspase fold change +Dox/-Dox,0.441
same,cell count,"[6]; measured here: total cells with miR-34 induction, stronger effect = lower value",7740
same,cell count,[6]; measured here: total cells without miR-34 induction,8070
same,SSMD,[7],2.52
same,cell count,[7],7570
same,plate-normalised HSF1 focus index,[7],1.16 (inactive)
same,z-score,"[8]; MELAS cybrid survival, CellTiter-Glo 48 h, stronger effect = higher value",-0.375 (inactive)
same,z-score,"[8]; Rieske KO mouse fibroblast survival, CellTiter-Glo 72 h",-0.075
same,viability,"[9]; at 0.000305 µM, OCI-C5x cells, with rucaparib 10 µM, 100% = cells with rucaparib alone",113% (inactive)
same,viability,"[9]; at 0.000305 µM, OCI-C5x cells, without rucaparib",103% (inactive)
same,viability,"[9]; at 0.000305 µM, OCI-P5x cells, with rucaparib 20 µM, 100% = cells with rucaparib alone",84.4% (active)
same,viability,"[9]; at 0.000305 µM, OCI-P5x cells, without rucaparib",85.2% (active)
same,viability,"[9]; at 0.00122 µM, OCI-C5x cells, with rucaparib 10 µM, 100% = cells with rucaparib alone",126% (inactive)
same,viability,"[9]; at 0.00122 µM, OCI-C5x cells, without rucaparib",108% (inactive)
same,viability,"[9]; at 0.00122 µM, OCI-P5x cells, with rucaparib 20 µM, 100% = cells with rucaparib alone",92% (active)
same,viability,"[9]; at 0.00122 µM, OCI-P5x cells, without rucaparib",93.9% (active)
same,viability,"[9]; at 0.00488 µM, OCI-C5x cells, with rucaparib 10 µM, 100% = cells with rucaparib alone",118% (inactive)
same,viability,"[9]; at 0.00488 µM, OCI-C5x cells, without rucaparib",117% (inactive)
same,viability,"[9]; at 0.00488 µM, OCI-P5x cells, with rucaparib 20 µM, 100% = cells with rucaparib alone",89.2% (active)
same,viability,"[9]; at 0.00488 µM, OCI-P5x cells, without rucaparib",93.1% (active)
same,viability,"[9]; at 0.0195 µM, OCI-C5x cells, with rucaparib 10 µM, 100% = cells with rucaparib alone",116% (inactive)
same,viability,"[9]; at 0.0195 µM, OCI-C5x cells, without rucaparib",115% (inactive)
same,viability,"[9]; at 0.0195 µM, OCI-P5x cells, with rucaparib 20 µM, 100% = cells with rucaparib alone",91% (active)
same,viability,"[9]; at 0.0195 µM, OCI-P5x cells, without rucaparib",97.2% (active)
same,viability,"[9]; at 0.0781 µM, OCI-C5x cells, with rucaparib 10 µM, 100% = cells with rucaparib alone",109% (inactive)
same,viability,"[9]; at 0.0781 µM, OCI-C5x cells, without rucaparib",117% (inactive)
same,viability,"[9]; at 0.0781 µM, OCI-P5x cells, with rucaparib 20 µM, 100% = cells with rucaparib alone",87.1% (active)
same,viability,"[9]; at 0.0781 µM, OCI-P5x cells, without rucaparib",98.7% (active)
same,viability,"[9]; at 0.313 µM, OCI-C5x cells, with rucaparib 10 µM, 100% = cells with rucaparib alone",115% (inactive)
same,viability,"[9]; at 0.313 µM, OCI-C5x cells, without rucaparib",119% (inactive)
same,viability,"[9]; at 0.313 µM, OCI-P5x cells, with rucaparib 20 µM, 100% = cells with rucaparib alone",63.7% (active)
same,viability,"[9]; at 0.313 µM, OCI-P5x cells, without rucaparib",54.2% (active)
same,viability,"[9]; at 1.25 µM, OCI-C5x cells, with rucaparib 10 µM, 100% = cells with rucaparib alone",110% (inactive)
same,viability,"[9]; at 1.25 µM, OCI-C5x cells, without rucaparib",116% (inactive)
same,viability,"[9]; at 1.25 µM, OCI-P5x cells, with rucaparib 20 µM, 100% = cells with rucaparib alone",91.1% (active)
same,viability,"[9]; at 1.25 µM, OCI-P5x cells, without rucaparib",105% (inactive)
same,viability,"[9]; at 5 µM, OCI-C5x cells, with rucaparib 10 µM, 100% = cells with rucaparib alone",114% (inactive)
same,viability,"[9]; at 5 µM, OCI-C5x cells, without rucaparib",124% (inactive)
same,viability,"[9]; at 5 µM, OCI-P5x cells, with rucaparib 20 µM, 100% = cells with rucaparib alone",87.9% (active)
same,viability,"[9]; at 5 µM, OCI-P5x cells, without rucaparib",107% (inactive)
same,inhibition,"[10]; at 0.5 µM, stronger effect = higher value",-11.4% (inactive)
same,inhibition,"[10]; measured here: combination with BGB IC20, at 0.005 µM",-13.3%
same,inhibition,"[10]; measured here: combination with BGB IC40, at 0.005 µM",-16.5%
same,inhibition,"[10]; measured here: combination with BGB IC40, at 0.05 µM",-16.7%
same,inhibition,"[10]; measured here: combination with cisplatin, at 0.5 µM, stronger effect = higher value",-21.3%
same,inhibition,"[10]; measured here: combination with cisplatin, at 5 µM, stronger effect = higher value",-30.6%
same,inhibition,"[11]; BGB combo, at 5 µM",-27.5%
same,inhibition,[11]; at 0.5 µM,-36.3% (inactive)
same,inhibition,"[11]; cisplatin combo, at 5 µM",-28.6%
same,inhibition,[11]; [18],-35.8%
same,inhibition,[11]; [19],-38.5%
same,inhibition,"[11]; single agent, at 5 µM",-17%
same,inhibition,"[12]; BGB IC20 combo, at 0.005 µM",2.36%
same,inhibition,"[12]; BGB IC40 combo, at 0.005 µM",-26.6%
same,inhibition,"[12]; BGB IC40 combo, at 0.05 µM",4.66%
same,inhibition,[12]; at 0.5 µM,-28.2% (inactive)
same,inhibition,"[12]; cisplatin combo, at 0.05 µM",1.23%
same,inhibition,"[12]; cisplatin combo, at 0.5 µM",-24.8%
same,inhibition,"[12]; cisplatin combo, at 5 µM",-12.9%
same,inhibition,"[12]; measured here: 5 uM single agent, at 5 µM",3.99%
same,inhibition,[13]; at 0.5 µM,-21.8% (inactive)
same,inhibition,"[13]; measured here: with BGB IC20, at 0.5 µM",-19.3%
same,inhibition,"[13]; measured here: with BGB IC20, at 5 µM",-13.7%
same,inhibition,"[13]; measured here: with cisplatin IC20, at 0.5 µM",-26.1%
same,inhibition,"[13]; measured here: with cisplatin IC20, at 5 µM",-16.9%
same,inhibition,"[13]; single agent, at 5 µM",-18.1%
same,inhibition,[14]; at 0.5 µM,-15.2% (inactive)
same,inhibition,"[14]; measured here: BGB combination, at 0.5 µM",-12%
same,inhibition,"[14]; measured here: BGB combination, at 5 µM",-8.16%
same,inhibition,"[14]; measured here: cisplatin combination, at 0.5 µM",-19.2%
same,inhibition,"[14]; measured here: cisplatin combination, at 5 µM",-7.27%
same,inhibition,[15]; at 0.5 µM,-10.1% (inactive)
same,inhibition,"[15]; cisplatin combination, at 0.5 µM",-26.2%
same,inhibition,"[15]; cisplatin combination, at 5 µM",-3.75%
same,inhibition,"[15]; measured here: BGB IC40 combination 0.05 uM, at 0.05 µM",-4.25%
same,inhibition,"[15]; single agent, at 5 µM",-4.64%
same,inhibition,[16]; at 0.5 µM,-10.5% (inactive)
same,inhibition,"[16]; cisplatin combo, at 5 µM",-5.73%
same,inhibition,"[16]; measured here: BGB IC40 combination, at 0.05 µM",-15.4%
same,inhibition,"[16]; measured here: combination with cisplatin, at 0.5 µM",-22.8%
same,inhibition,"[16]; single agent, at 5 µM",-14.1%
same,inhibition,[17]; at 0.5 µM,-39.1% (inactive)
same,inhibition,[17]; [18],-34.3%
same,inhibition,[17]; [19],-43.9%
same,inhibition,"[17]; single agent, at 0.05 µM",-29.1%
same,inhibition,"[17]; single agent, at 5 µM",-40.2%
